# Inconclusive results are not listed. Activity calls are given as the source filed them.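 The calls were made as follows, unless noted: active = aptamer binding inhibition above 30%, about 3 SD of noise from non-fluorescent compounds; inactive = inhibition at or below 30%.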
# Key:
# [1] = rapamycin-like changes in RPL19A-GFP expression – cell-based, S. cerevisiae, multiplex flow cytometry, primary screen (AID 1862; in the data active = percent of DMSO control GFP below about 86%;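 also: lower values mimic rapamycin by blocking the RPL19A rise seen in DMSO cells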); details: S. cerevisiae RPL19A-GFP strain, flow cytometry fluorescence, 3 h; at 10 µM; stronger effect = lower value
# [2] = TOR pathway GLN3 branch reporter MEP2-GFP changes – S. cerevisiae, multiplex flow cytometry, primary screen (AID 1867;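 active = GFP response, as percent of the DMSO control, above the screen-wide mean plus 3 SD, about 139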;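 also: median GFP channel fluorescence of barcode-gated MEP2-GFP cells measured by flow cytometry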); details: S. cerevisiae MEP2-GFP strain, 3 h, at 10 µM, stronger effect = higher value, 100% means same as DMSO wells
# [3] = TOR pathway RTG branch CIT2 reporter changes – S. cerevisiae, GFP fusion, multiplex flow cytometry, primary screen (AID 1870;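 active = percent response above a set limit, the screen-wide mean plus 3 SD, cut at about 130% in these data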;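 also: barcoded CIT2-GFP strain pooled with four other GFP strains with rapamycin as positive control; median GFP fluorescence per well over plate mean of DMSO wells so 100% = DMSO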); details: S. cerevisiae CIT2-GFP expression, 3 h, at 10 µM, stronger effect = higher value
# [4] = TOR pathway LAP4-GFP level changes – S. cerevisiae, multiplex flow cytometry, primary screen (AID 1873;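 active = GFP signal, as percent of the solvent control, above the screen mean plus 3 SD, about 149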); details: S. cerevisiae LAP4-GFP expression, 3 h, at 10 µM, stronger effect = higher value
# [5] = yeast AGP1-GFP level changes, GLN3 branch – cell-based, multiplex flow cytometry, S. cerevisiae, primary screen (AID 1887;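 active = GFP signal above the screen-wide mean plus 3 SD, that is over about 124.5% of the solvent control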;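 also: AGP1-GFP fusion strain of S. cerevisiae within a five-strain barcoded multiplex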); details: 3 h, at 10 µM, stronger effect = higher value
# [6] = reduced mouse 2C T cell binding to pMHC/ICAM-1 vesicles – MLPCN validation set, flow cytometry, LFA-1/ICAM-1 modulator project, pilot screen (AID 2523;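 active = response below a set limit, under 55% cells CD8-positive and vesicle-bound, and CD8 cells' 90th-percentile brightness under 279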;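 as to vesicle binding response: mean PE anti-B7-1 fluorescence of CD8+ cells relative to row control; 100% = QL9-loaded vesicles with DMSO vehicle in the same plate row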); details: 2C mouse CD8+ T cells, at 7 µM, stronger effect = lower value; double positive events: measured here: CD8+/vesicle+ event percentage
# [7] = molecular target: Integrin beta-1 (Homo sapiens) + Integrin alpha-4 (Homo sapiens) (UniProt P13612+P05556); assay: alpha4beta1 integrin LIBS antibody binding reduction – U937 cells, HUTS-21 mAb, flow cytometry, validation set, VLA-4 allosteric modulator project, pilot screen (AID 2674;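 active = inhibition above 50%, about 3 SD of the validation set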;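 also: antibody binding induced by the VLA-4 ligand LDV present at three times its Kd; 0% = LDV ligand with antibody and no compound and 100% = antibody without LDV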); details: HUTS-21 LIBS mAb binding, at 6.7 µM, stronger effect = higher value, binding induced by LDV ligand
# Sequence of Integrin beta-1 (Homo sapiens) + Integrin alpha-4 (Homo sapiens) (P05556 whole entry, looked up): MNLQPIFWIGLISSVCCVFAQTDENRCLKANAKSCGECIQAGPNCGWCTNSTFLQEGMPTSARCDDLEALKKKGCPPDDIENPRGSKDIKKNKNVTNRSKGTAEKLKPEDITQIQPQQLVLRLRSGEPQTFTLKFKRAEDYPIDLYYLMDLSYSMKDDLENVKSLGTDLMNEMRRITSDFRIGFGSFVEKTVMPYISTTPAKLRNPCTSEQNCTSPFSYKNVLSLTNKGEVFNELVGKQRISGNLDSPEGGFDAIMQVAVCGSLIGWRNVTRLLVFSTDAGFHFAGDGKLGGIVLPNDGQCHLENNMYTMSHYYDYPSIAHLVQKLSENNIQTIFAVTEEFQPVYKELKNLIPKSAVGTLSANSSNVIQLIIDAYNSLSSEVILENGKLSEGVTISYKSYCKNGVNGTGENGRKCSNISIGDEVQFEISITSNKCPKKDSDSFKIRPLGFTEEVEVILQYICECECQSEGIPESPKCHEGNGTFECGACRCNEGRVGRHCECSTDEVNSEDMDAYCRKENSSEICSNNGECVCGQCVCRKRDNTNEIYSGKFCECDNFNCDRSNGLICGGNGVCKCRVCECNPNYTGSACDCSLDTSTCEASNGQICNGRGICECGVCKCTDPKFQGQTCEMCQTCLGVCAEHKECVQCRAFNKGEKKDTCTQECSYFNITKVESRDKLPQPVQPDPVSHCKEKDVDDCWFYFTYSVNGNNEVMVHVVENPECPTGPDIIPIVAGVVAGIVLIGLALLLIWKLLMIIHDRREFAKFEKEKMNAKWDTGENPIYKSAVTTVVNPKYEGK
# Sequence of Integrin beta-1 (Homo sapiens) + Integrin alpha-4 (Homo sapiens) (P13612 whole entry, looked up): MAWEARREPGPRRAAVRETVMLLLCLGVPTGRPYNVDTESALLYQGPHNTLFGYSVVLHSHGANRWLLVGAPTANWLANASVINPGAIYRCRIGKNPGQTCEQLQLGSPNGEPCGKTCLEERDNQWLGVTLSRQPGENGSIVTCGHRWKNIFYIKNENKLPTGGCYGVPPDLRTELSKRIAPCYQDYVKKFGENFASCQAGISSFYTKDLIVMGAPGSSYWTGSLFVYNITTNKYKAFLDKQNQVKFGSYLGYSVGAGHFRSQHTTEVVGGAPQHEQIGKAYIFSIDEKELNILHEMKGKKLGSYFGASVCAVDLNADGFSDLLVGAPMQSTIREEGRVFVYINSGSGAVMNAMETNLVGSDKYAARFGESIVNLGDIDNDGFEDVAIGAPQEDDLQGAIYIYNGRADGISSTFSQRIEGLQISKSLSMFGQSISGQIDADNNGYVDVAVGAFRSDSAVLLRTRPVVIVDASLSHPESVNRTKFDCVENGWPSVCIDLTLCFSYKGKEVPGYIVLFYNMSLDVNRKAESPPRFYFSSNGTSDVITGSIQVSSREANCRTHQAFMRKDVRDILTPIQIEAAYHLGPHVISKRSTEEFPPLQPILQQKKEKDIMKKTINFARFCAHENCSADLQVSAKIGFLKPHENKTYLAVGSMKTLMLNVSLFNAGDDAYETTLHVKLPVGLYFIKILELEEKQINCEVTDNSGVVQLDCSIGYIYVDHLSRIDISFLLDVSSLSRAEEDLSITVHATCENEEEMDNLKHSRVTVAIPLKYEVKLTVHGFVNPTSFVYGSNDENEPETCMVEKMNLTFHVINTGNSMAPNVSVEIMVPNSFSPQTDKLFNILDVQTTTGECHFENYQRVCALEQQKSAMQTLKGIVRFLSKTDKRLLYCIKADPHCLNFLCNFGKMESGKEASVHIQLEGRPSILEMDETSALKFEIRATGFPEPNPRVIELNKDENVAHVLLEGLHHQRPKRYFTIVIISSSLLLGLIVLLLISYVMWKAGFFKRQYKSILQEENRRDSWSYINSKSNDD
# [8] = calorie-restriction mimetic ROS inhibitors, yeast – validation compound set, pilot screen (AID 2706;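 active = superoxide response below 65% of plate, a cut near 3 SD across the whole screen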;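 also: yeast exposed to compound for one week at 30 degrees C before staining; 100% = mean of all compound wells on the same plate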); details: S. cerevisiae aging, superoxide DHE fluorescence; at 10 µM; stronger effect = lower value
# [9] = molecular target: Beta-adrenergic receptor kinase 1 (Homo sapiens) (UniProt P25098); assay: GRK2 binders displacing RNA aptamer, biochemical, validation, human GRK2, bead flow cytometry (AID 488806); details: bead-bound GRK2, FAM-aptamer displacement, at 10 µM, stronger effect = higher value
# Sequence of Beta-adrenergic receptor kinase 1 (Homo sapiens) (P25098 whole entry, looked up): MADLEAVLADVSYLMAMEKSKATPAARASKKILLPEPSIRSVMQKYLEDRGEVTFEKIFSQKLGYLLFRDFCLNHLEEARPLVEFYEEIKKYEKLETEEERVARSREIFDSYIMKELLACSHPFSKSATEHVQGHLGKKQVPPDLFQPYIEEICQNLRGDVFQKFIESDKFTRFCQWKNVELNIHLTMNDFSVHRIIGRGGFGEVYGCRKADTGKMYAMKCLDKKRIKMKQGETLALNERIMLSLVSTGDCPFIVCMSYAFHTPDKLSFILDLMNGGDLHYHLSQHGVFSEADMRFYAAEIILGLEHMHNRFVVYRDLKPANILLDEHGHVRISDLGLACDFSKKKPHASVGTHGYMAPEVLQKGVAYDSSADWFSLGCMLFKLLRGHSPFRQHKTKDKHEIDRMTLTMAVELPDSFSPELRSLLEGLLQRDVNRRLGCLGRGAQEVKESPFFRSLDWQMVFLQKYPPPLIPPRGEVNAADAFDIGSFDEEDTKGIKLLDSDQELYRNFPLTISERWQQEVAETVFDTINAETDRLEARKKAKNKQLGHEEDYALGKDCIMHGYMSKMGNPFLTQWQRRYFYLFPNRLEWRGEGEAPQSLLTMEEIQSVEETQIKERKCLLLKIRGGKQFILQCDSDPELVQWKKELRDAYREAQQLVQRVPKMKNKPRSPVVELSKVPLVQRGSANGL
# [10] = molecular target: Beta-2 adrenergic receptor (Homo sapiens) (UniProt P07550); assay: agonist-induced loss of surface beta2AR – cell-based, FAP fluorogen, flow cytometry, validation set, pilot screen (AID 504459;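 active = percent response above 42, roughly 3 SD of non-fluorescent test compounds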;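 also: agonist-driven loss of surface beta2AR via internalization measured by FAP dye flow cytometry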); details: Am2.2-beta2AR cells, at 10 µM, stronger effect = higher value
# Sequence of Beta-2 adrenergic receptor (Homo sapiens) (P07550 whole entry, looked up): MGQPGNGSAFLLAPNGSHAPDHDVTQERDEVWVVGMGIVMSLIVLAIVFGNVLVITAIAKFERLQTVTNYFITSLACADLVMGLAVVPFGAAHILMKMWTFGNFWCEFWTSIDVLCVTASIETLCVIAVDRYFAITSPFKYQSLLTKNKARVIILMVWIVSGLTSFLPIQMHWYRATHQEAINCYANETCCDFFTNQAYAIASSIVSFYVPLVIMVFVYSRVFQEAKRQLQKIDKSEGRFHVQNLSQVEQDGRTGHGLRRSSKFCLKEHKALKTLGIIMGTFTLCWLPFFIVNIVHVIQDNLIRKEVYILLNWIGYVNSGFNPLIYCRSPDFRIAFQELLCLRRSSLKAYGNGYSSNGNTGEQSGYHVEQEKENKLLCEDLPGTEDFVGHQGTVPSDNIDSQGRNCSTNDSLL
# [11] = molecular target: AP-2 complex subunit beta (Homo sapiens) (UniProt P63010); assay: beta-arrestin/AP2 interaction blockers – biochemical, validation set, GST-AP2 beads, flow cytometry, pilot screen (AID 504541;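 active = inhibition above 54%, about 3 SD of non-fluorescent compounds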;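 also: AP2 carries R879A mutation and is captured from E. coli lysate; bead-bound FITC arrestin peptide fluorescence measuring arrestin peptide binding to AP2; 0% = DMSO wells and 100% = excess unlabeled arrestin peptide control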); details: FITC arrestin peptide, at 10 µM, stronger effect = higher value, AP2 beta2 appendage fragment, R879A mutant
# Sequence of AP-2 complex subunit beta (Homo sapiens) (P63010 whole entry, looked up, the tested form may be a part, one chain of several): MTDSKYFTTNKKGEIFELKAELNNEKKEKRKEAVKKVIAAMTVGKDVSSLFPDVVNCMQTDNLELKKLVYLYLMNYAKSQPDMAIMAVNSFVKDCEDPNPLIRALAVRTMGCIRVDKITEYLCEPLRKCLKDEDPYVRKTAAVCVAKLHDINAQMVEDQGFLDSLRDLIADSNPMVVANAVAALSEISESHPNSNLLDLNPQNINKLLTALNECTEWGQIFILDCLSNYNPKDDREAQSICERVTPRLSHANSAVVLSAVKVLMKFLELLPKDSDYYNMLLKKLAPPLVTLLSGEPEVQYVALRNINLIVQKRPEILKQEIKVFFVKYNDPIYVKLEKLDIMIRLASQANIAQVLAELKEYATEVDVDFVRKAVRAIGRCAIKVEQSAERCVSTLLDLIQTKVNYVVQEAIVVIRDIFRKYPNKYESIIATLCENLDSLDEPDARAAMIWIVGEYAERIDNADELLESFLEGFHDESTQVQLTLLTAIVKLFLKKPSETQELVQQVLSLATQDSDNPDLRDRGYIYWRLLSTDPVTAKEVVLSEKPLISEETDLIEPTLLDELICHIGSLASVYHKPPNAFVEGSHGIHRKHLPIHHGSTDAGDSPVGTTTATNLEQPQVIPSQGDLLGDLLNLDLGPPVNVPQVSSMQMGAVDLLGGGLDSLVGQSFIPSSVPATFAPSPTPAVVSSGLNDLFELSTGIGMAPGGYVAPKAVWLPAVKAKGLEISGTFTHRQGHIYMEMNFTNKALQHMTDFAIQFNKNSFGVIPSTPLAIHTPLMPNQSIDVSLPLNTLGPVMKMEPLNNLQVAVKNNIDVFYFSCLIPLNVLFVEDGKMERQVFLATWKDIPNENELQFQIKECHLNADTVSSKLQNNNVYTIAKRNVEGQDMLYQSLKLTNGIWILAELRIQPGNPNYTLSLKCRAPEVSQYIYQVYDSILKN
# [12] = cytosolic pH regulators acting via V-ATPase – S. cerevisiae, pHLuorin, HTS validation (AID 504600; in the data active = response above about 15%;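 also: plate controls were DMSO for no effect and reference compound for full effect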); details: V-ATPase proton transport, at 10 µM, stronger effect = higher value
# [13] = test system: anti-desmoglein-3 scFv antibody binding to human DSG3; assay: blockers of pathogenic pemphigus antibody–desmoglein-3 binding – biochemical, validation compound set, bead-based, flow cytometry, pilot screen (AID 588368;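 active = binding below the plate cutoff, the plate median minus 3 SD, with a reading above zero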;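 also: signal is the median channel fluorescence of bead-bound GFP antibody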); details: Protein G beads, DSG3-Fc, scFv-GFP binding, at 10 µM, stronger effect = lower value
# [14] = Nile Red efflux blockade in pump-expressing yeast – validation compound set, multiplex, phenotypic, pilot screen (AID 588506;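 active = efflux inhibition above 0.42, the validation set average plus 4 SD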;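 also: Nile Red retained in cells so higher fluorescence means more efflux inhibition; 0 = negative control wells and 1 = enniatin B 25 µM full block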); details: S. cerevisiae pump-expressing triplex, Nile Red efflux flow cytometry; at 10 µM; stronger effect = higher value; the pumps come from Candida albicans
# [15] = molecular target: ATP-binding cassette sub-family B member 6 (Homo sapiens) (UniProt Q9NP58); assay: blockers of ABCB6-driven porphyrin uptake – K562-ABCB6 cells, flow cytometry, validation set, pilot screen (AID 588550;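 active = inhibition above the screen-wide mean plus 3 SD, about 51%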;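 also: 0% = DMSO wells and 100% = benzethonium chloride 70 µM positive control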); details: K562-ABCB6 porphyrin accumulation, 1 h, at 10 µM, stronger effect = higher value
# Sequence of ATP-binding cassette sub-family B member 6 (Homo sapiens) (Q9NP58 whole entry, looked up): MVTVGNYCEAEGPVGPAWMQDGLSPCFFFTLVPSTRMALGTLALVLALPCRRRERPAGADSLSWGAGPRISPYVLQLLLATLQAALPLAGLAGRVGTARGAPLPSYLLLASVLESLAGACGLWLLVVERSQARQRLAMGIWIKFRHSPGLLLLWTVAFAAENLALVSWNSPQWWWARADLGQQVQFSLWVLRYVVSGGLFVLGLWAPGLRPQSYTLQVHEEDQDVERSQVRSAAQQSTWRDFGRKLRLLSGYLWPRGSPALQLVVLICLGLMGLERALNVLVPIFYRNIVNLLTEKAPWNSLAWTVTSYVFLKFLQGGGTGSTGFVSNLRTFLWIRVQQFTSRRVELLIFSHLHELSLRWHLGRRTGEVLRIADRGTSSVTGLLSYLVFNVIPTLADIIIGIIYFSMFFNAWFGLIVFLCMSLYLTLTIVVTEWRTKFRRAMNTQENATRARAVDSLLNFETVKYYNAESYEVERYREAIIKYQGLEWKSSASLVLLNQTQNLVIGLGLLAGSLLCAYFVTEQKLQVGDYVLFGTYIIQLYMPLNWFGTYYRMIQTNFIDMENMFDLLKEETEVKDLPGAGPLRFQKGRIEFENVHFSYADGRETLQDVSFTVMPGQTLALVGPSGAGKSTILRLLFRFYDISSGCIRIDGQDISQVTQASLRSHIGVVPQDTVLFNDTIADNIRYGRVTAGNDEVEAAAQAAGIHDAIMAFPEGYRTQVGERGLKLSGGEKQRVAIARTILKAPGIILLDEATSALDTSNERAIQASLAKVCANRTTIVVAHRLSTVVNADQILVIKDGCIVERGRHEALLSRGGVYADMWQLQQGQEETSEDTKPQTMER
# [16] = AML differentiation inducers, ER-HoxA9 marrow cells – cell-based, GFP/MAC1 double positive, flow cytometry, validation set, primary screen (AID 588685;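 active = differentiation response of at least 50%, scaled between solvent and reference control, from cells with both markers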;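 also: compound exposure lasts four days before antibody staining and flow analysis; 0% = DMSO wells and 100% = 5 µM fulvestrant positive control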); details: stronger effect = higher value, normalized: vehicle 0, fulvestrant 100
Compound,percent of DMSO control GFP [1],GFP response vs DMSO [2],percent response of DMSO control [3],GFP response vs DMSO [4],"GFP response, % of DMSO [5]",double positive events [6] [%],vesicle binding response [6],inhibition [7],superoxide response (% of plate) [8],aptamer binding inhibition [9],response [10],inhibition [11],response [12],binding (% of control) [13],efflux inhibition (fraction of control) [14],inhibition [15],differentiation response [16]
COc1ccc2nc(S(=O)Cc3ncc(C)c(OC)c3C)[nH]c2c1 (stereo not drawn),107% (inactive),105% (inactive),99.7% (inactive),95.9% (inactive),97.1% (inactive),60.4,131% (inactive),-13.2% (inactive),84.9% (inactive),2% (inactive),24.8% (inactive),-8.15% (inactive),0.81% (inactive),104% (inactive),-0.16 (inactive),-7% (inactive),52.5% (active)
CCOC(=O)c1ccc(NC(=S)NCCc2ccccc2F)cc1,100% (inactive),107% (inactive),101% (inactive),111% (inactive),93.7% (inactive),68.7,1410% (inactive),-21.2% (inactive),98.7% (inactive),3% (inactive),2.84% (inactive),18.6% (inactive),1.24% (inactive),104% (inactive),0.58 (active),-3% (inactive),9.04% (inactive)
Cc1ccc(C2CC(=O)C(C=NCCN3CCN(CC(=O)Nc4cc(C)cc(C)c4)CC3)=C(O)C2)cc1 (stereo not drawn),103% (inactive),103% (inactive),97.6% (inactive),108% (inactive),105% (inactive),60.5,196% (inactive),-17.2% (inactive),102% (inactive),-3% (inactive),-1.95% (inactive),-1.73% (inactive),-0.35% (inactive),103% (inactive),-0.05 (inactive),13% (inactive),-16.3% (inactive)
Fc1ccc(NC(=S)Nc2ccccc2Cl)cc1,91.1% (inactive),133% (inactive),106% (inactive),78.7% (inactive),93.1% (inactive),63.7,235% (inactive),20% (inactive),91.9% (inactive),3% (inactive),-6.11% (inactive),10.1% (inactive),0.15% (inactive),102% (inactive),0.37 (inactive),12% (inactive),-1.64% (inactive)
CCOc1ccc2[nH]c3c(=O)n(CCc4ccc(OC)cc4)cnc3c2c1,99.5% (inactive),112% (inactive),90.1% (inactive),120% (inactive),101% (inactive),61.3,211% (inactive),6.4% (inactive),99.7% (inactive),0% (inactive),0.24% (inactive),-8.18% (inactive),65.9% (active),102% (inactive),0.12 (inactive),5% (inactive),29.6% (inactive)
Nc1ccc(-c2nc3ncccc3o2)c(Cl)c1,97.8% (inactive),103% (inactive),97.7% (inactive),112% (inactive),98.6% (inactive),56.7,243% (inactive),-15.4% (inactive),118% (inactive),0% (inactive),0.9% (inactive),-5.26% (inactive),61.4% (active),103% (inactive),0.15 (inactive),6% (inactive),4% (inactive)
CC1(C)CC(C(CC(=O)N2CCCC2)Cc2ccccc2)CCO1 (stereo not drawn),100% (inactive),99.7% (inactive),104% (inactive),102% (inactive),106% (inactive),62.9,118% (inactive),-2.43% (inactive),107% (inactive),-2% (inactive),-11% (inactive),21.8% (inactive),-8.82% (inactive),103% (inactive),0.36 (inactive),18% (inactive),15.9% (inactive)
Cc1ccc(C(=O)COC(=O)c2cccc(N3C(=O)c4c(C)nc5ccccc5c4C3=O)c2)cc1C,99.5% (inactive),102% (inactive),97% (inactive),110% (inactive),113% (inactive),61.9,170% (inactive),-8.78% (inactive),107% (inactive),1% (inactive),-22.6% (inactive),-6.3% (inactive),-3.74% (inactive),98.8% (inactive),0.25 (inactive),2% (inactive),-13.9% (inactive)
NC(=O)C1CCCNC1 (stereo not drawn),106% (inactive),98.7% (inactive),109% (inactive),98% (inactive),105% (inactive),75.5,302% (inactive),1.59% (inactive),104% (inactive),-2% (inactive),7.03% (inactive),0.42% (inactive),-3.07% (inactive),103% (inactive),0.11 (inactive),10% (inactive),8.59% (inactive)
COc1ccc2c(c1OC)C(=O)N1C2SC[C@H]1C(=O)NC1CC(C)(C)NC(C)(C)C1 (stereo partly drawn),99.8% (inactive),133% (inactive),111% (inactive),84.7% (inactive),93.1% (inactive),48.3,17.2% (active),1.61% (inactive),91.6% (inactive),6% (inactive),3.43% (inactive),39.2% (inactive),-0.76% (inactive),103% (inactive),0.09 (inactive),1% (inactive),30.3% (inactive)
CCNC1=C(Cl)C(=O)c2ccccc2C1=O,104% (inactive),104% (inactive),91.8% (inactive),127% (inactive),113% (inactive),59.8,159% (inactive),21% (inactive),229% (inactive),3% (inactive),-20% (inactive),-22.4% (inactive),1.03% (inactive),104% (inactive),-0.09 (inactive),-12% (inactive),0.92% (inactive)
COc1ccc(C(=O)CC2OC(=O)c3c2ccc(OC)c3OC)cc1 (stereo not drawn),106% (inactive),100% (inactive),106% (inactive),99.9% (inactive),104% (inactive),63,256% (inactive),4.73% (inactive),107% (inactive),2% (inactive),-6.79% (inactive),-3.63% (inactive),-4.39% (inactive),95.8% (inactive),-0.01 (inactive),8% (inactive),-2.69% (inactive)
OCCN(CCO)c1nc(N2CCCCC2)c2nc(N(CCO)CCO)nc(N3CCCCC3)c2n1,105% (inactive),102% (inactive),100% (inactive),107% (inactive),108% (inactive),62.5,175% (inactive),-9.63% (inactive),98% (inactive),3% (inactive),7.65% (inactive),18.6% (inactive),15.4% (active),106% (inactive),0.08 (inactive),-6% (inactive),-7.94% (inactive)
CC(C)NS(=O)(=O)c1ccc(OCC(=O)Nc2cccc(F)c2)cc1,101% (inactive),98.7% (inactive),106% (inactive),89.3% (inactive),92.4% (inactive),59.7,143% (inactive),-11.8% (inactive),95.1% (inactive),3% (inactive),3.73% (inactive),5.6% (inactive),-2.45% (inactive),98.5% (inactive),0.22 (inactive),7% (inactive),-10.4% (inactive)
CC[C@]1(O)CC2CN(CCc3c([nH]c4ccccc34)[C@@](C(=O)OC)(c3cc4c(cc3OC)N(C=O)[C@H]3[C@@](O)(C(=O)OC)[C@H](OC(C)=O)[C@]5(CC)C=CCN6CC[C@]43[C@@H]65)C2)C1 (stereo partly drawn),103% (inactive),98.5% (inactive),101% (inactive),94% (inactive),98.5% (inactive),61.8,204% (inactive),48.7% (inactive),93% (inactive),3% (inactive),23.4% (inactive),-4.62% (inactive),6.03% (inactive),97.2% (inactive),0.12 (inactive),112% (active),4% (inactive)
CN(C)CCOC(=O)C(c1ccccc1)C1(O)CCCC1 (stereo not drawn),92% (inactive),137% (inactive),97.9% (inactive),75.9% (inactive),84.3% (inactive),65.7,249% (inactive),13.2% (inactive),96.1% (inactive),3% (inactive),2.3% (inactive),1.31% (inactive),0.51% (inactive),103% (inactive),0.05 (inactive),14% (inactive),-6.55% (inactive)
Cc1ccc(Cl)c(Nc2ccccc2C(=O)O)c1Cl,98.9% (inactive),103% (inactive),94.4% (inactive),114% (inactive),98% (inactive),60.7,123% (inactive),2.29% (inactive),95.2% (inactive),2% (inactive),-14.2% (inactive),1.34% (inactive),11.1% (inactive),103% (inactive),-0.13 (inactive),2% (inactive),-4.99% (inactive)
Nc1nnc(CSCc2ccc(Cl)cc2Cl)s1,101% (inactive),98.7% (inactive),105% (inactive),105% (inactive),105% (inactive),58.8,162% (inactive),-11.8% (inactive),95.2% (inactive),-1% (inactive),-6.41% (inactive),5.12% (inactive),3.83% (inactive),112% (inactive),0.47 (active),0% (inactive),10.1% (inactive)
c1coc(-c2nnc3n2C2(CCCC2)Cc2ccccc2-3)c1,94.2% (inactive),114% (inactive),97.9% (inactive),82.5% (inactive),91.5% (inactive),73.1,279% (inactive),25.9% (inactive),91.6% (inactive),4% (inactive),-2% (inactive),-13.2% (inactive),0.46% (inactive),109% (inactive),-0.6 (inactive),14% (inactive),3.28% (inactive)
